This is an account of results in PubChem BioAssay (NCI).

Test [1] can be described thus: NCI Yeast Anticancer Drug Screen. Data for the rad50 strain (AID 155).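 Further: 0% = growth of vehicle-only cultures of the same strain.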 The settings on record: S. cerevisiae rad50 strain growth inhibition, active compounds read high. The method in brief:
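Genetically altered yeast (DNA repair pathway); compound treatment; growth inhibition vs vehicle ctrl.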

Test [2] can be described thus: NCI Yeast Anticancer Drug Screen. Data for the mec2-1 strain (AID 157). The settings on record: S. cerevisiae mec2-1 strain, active compounds read high. In short, it runs like this:
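Using mec2-1 yeast: add compound, measure growth, express inhibition versus vehicle-treated cultures.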

Test [3] is described as follows: NCI Yeast Anticancer Drug Screen. Data for the sgs1 mgt1 strain (AID 161).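 Further: 0% = growth of cultures given vehicle only.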 The settings on record: S. cerevisiae sgs1 mgt1 strain, active compounds read high. The method in brief: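 Growth of a repair-deficient yeast mutant was monitored after compound treatment and expressed as inhibition relative to vehicle-treated cultures.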
Test [4] is described as follows: NCI Yeast Anticancer Drug Screen. Data for the cln2 rad14 strain (AID 165).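 Further: 0% = growth equal to vehicle treated cultures.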 The settings on record: S. cerevisiae cln2 rad14 strain, active compounds read high. In short, it runs like this: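 Yeast strain cln2 rad14, bearing defects in cell cycle control and DNA repair, serves as the test system; values reflect growth inhibition compared with vehicle.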
Test [5] is described as follows: NCI Yeast Anticancer Drug Screen. Data for the bub3 strain (AID 167). The following applies: S. cerevisiae bub3 mutant strain, active compounds read high. The method in brief: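 Yeast carrying a defined mutation is treated with each compound, and growth is compared with that of vehicle-exposed cells to give inhibition.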
The nature of test [6]: NCI Yeast Anticancer Drug Screen. Data for the mlh1 rad18 strain (AID 175). The settings on record: S. cerevisiae mlh1 rad18 strain growth inhibition, active compounds read high. In short, it runs like this:
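Steps: expose repair-defective yeast to compound; measure growth; express inhibition against vehicle-treated controls.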

Where [7] appears, read: at 5.0 µM (retest, dose inferred, filed as 0.5).
The mark [8] stands for this setting: at 50.0 µM (retest, dose inferred, filed as 5.0).

Compounds without any hit were thinned out: in the full panel of roughly 79,000, 15% have a hit. Unmarked numbers belong to inactive results. Activity calls are given as the source filed them. No stated cut-off is given here; in the data, active means growth inhibition above about 70%; inactive means the rest.

On to `O=C(O)CN1CCNCCN(CC(=O)O)CCNCC1`, for which the growth inhibition in test [1] (setting [7]) was 66%; in test [1] (setting [8]) it was 94% (active); in test [1] (at 50.0 µM) it was 50.7%; in test [2] (setting [7]), 59%; in test [2] (setting [8]) it was 93% (active); in test [2] (at 50.0 µM), 76.1% (active). Besides, the growth inhibition in test [3] (setting [7]) is 56%; in test [3] (setting [8]) it was 94% (active); in test [3] (at 50.0 µM) it was 69.8%; in test [4] (setting [7]), 25%; in test [4] (setting [8]), 85% (active); in test [4] (at 50.0 µM) it was 54.8%. The growth inhibition in test [5] (setting [7]) was 60%; in test [5] (setting [8]), 95% (active); in test [5] (at 50.0 µM) it was 56.2%; in test [6] (setting [7]) it was 66%; in test [6] (setting [8]), 94% (active); in test [6] (at 50.0 µM), 56%.

Regarding `O=[N+]([O-])c1ccc(-c2ccc(-c3csc(Nc4ccccc4)n3)o2)cc1`, the growth inhibition is 42% in test [1] (setting [7]); 96% (active) in test [1] (setting [8]); 93.2% (active) in test [1] (at 50.0 µM); 96% (active) in test [2] (setting [7]); 98% (active) in test [2] (setting [8]); 93.4% (active) in test [2] (at 50.0 µM). The growth inhibition is 44% in test [3] (setting [7]); 97% (active) in test [3] (setting [8]); 92.6% (active) in test [3] (at 50.0 µM); 63% in test [4] (setting [7]); 97% (active) in test [4] (setting [8]); 90.8% (active) in test [4] (at 50.0 µM). The growth inhibition in test [5] (setting [7]) is 97% (active); in test [5] (setting [8]), 98% (active); in test [5] (at 50.0 µM), 93% (active); in test [6] (setting [7]), 98% (active); in test [6] (setting [8]) it was 97% (active); in test [6] (at 50.0 µM), 90.5% (active).

For `OC(CN1CCc2ccccc2C1)c1ccc2ccccc2c1` (configuration not stated), the growth inhibition is 23% in test [1] (setting [7]); 64% in test [1] (setting [8]); 86.5% (active) in test [1] (at 50.0 µM); 18% in test [2] (setting [7]); 58% in test [2] (setting [8]); 50.5% in test [2] (at 50.0 µM). Moreover, the growth inhibition is 34% in test [3] (setting [7]); 86% (active) in test [3] (setting [8]); 88.5% (active) in test [3] (at 50.0 µM); 26% in test [4] (setting [7]); 58% in test [4] (setting [8]); 68.3% in test [4] (at 50.0 µM). The growth inhibition was 36% in test [5] (setting [7]); 93% (active) in test [5] (setting [8]); 94.6% (active) in test [5] (at 50.0 µM); 25% in test [6] (setting [7]); 82% (active) in test [6] (setting [8]); 45.3% in test [6] (at 50.0 µM).

With `CCO/C=C1N=C(/C=C/c2ccc(Cl)cc2)OC/1=O`, the growth inhibition is 5% in test [1] (setting [7]); 31% in test [1] (setting [8]); 28.4% in test [1] (at 50.0 µM); 7% in test [2] (setting [7]); 13% in test [2] (setting [8]); 32.8% in test [2] (at 50.0 µM). The growth inhibition in test [3] (setting [7]) is 14%; in test [3] (setting [8]), 19%; in test [3] (at 50.0 µM) it was 47%; in test [4] (setting [7]), 8%; in test [4] (setting [8]) it was 43%; in test [4] (at 50.0 µM), -38.7%. The growth inhibition in test [5] (setting [7]) was 14%; in test [5] (setting [8]), 29%; in test [5] (at 50.0 µM) it was 22.6%; in test [6] (setting [7]), 1%; in test [6] (setting [8]), 25%; in test [6] (at 50.0 µM) it was 40.8%.

Consider `N#CC(Br)(C#N)Cc1ccccc1`, for which the growth inhibition in test [1] (setting [7]) is 1%; in test [1] (setting [8]), 100% (active); in test [1] (at 50.0 µM), 98.8% (active); in test [2] (setting [7]), 8%; in test [2] (setting [8]), 100% (active); in test [2] (at 50.0 µM), 99.6% (active). Further, the growth inhibition in test [3] (setting [7]) was -11%; in test [3] (setting [8]), 90% (active); in test [3] (at 50.0 µM), 99.1% (active); in test [4] (setting [7]), -10%; in test [4] (setting [8]), 99% (active); in test [4] (at 50.0 µM) it was 99.2% (active). Besides, the growth inhibition in test [5] (setting [7]) is 9%; in test [5] (setting [8]), 100% (active); in test [5] (at 50.0 µM), 99.5% (active); in test [6] (setting [7]) it was -10%; in test [6] (setting [8]), 100% (active); in test [6] (at 50.0 µM) it was 99.3% (active).

`Cc1ccc2[nH]c3c(c2c1)[n+]([O-])c1ccccc1[n+]3[O-]`: the growth inhibition in test [1] (setting [7]) is 5%; in test [1] (setting [8]) it was 16%; in test [1] (at 50.0 µM) it was -17.4%; in test [2] (setting [7]), 3%; in test [2] (setting [8]), -4%; in test [2] (at 50.0 µM), 35.5%. Besides, the growth inhibition in test [3] (setting [7]) was -8%; in test [3] (setting [8]), -13%; in test [3] (at 50.0 µM) it was 5.8%; in test [4] (setting [7]) it was -4%; in test [4] (setting [8]), -7%; in test [4] (at 50.0 µM) it was -22.5%. The growth inhibition is -8% in test [5] (setting [7]); -6% in test [5] (setting [8]); 37.3% in test [5] (at 50.0 µM); -6% in test [6] (setting [7]); 7% in test [6] (setting [8]); -0.5% in test [6] (at 50.0 µM).

On to `CCCCN(CCCC)CCCC(O)c1c2ccc(Cl)cc2nc2ccc(OC)cc12` (configuration not stated), for which the growth inhibition in test [1] (setting [7]) was 1%; in test [1] (setting [8]), 24%; in test [1] (at 50.0 µM) it was 18.1%; in test [2] (setting [7]), -1%; in test [2] (setting [8]), 5%; in test [2] (at 50.0 µM) it was 30%. Besides, the growth inhibition in test [3] (setting [7]) is 26%; in test [3] (setting [8]), 11%; in test [3] (at 50.0 µM), 18.9%; in test [4] (setting [7]), -3%; in test [4] (setting [8]) it was 0%; in test [4] (at 50.0 µM) it was 25.6%. The growth inhibition is 3% in test [5] (setting [7]); 10% in test [5] (setting [8]); 47.8% in test [5] (at 50.0 µM); 3% in test [6] (setting [7]); 23% in test [6] (setting [8]); 70.7% (active) in test [6] (at 50.0 µM).

Regarding `COc1c(O)cc2c(c1O)C(=O)C1=C(CCCC1)C2=O`, the growth inhibition is -4% in test [1] (setting [7]); 63% in test [1] (setting [8]); 47.1% in test [1] (at 50.0 µM); 2% in test [2] (setting [7]); 49% in test [2] (setting [8]); 22.2% in test [2] (at 50.0 µM). Also, the growth inhibition was 4% in test [3] (setting [7]); 88% (active) in test [3] (setting [8]); 62.1% in test [3] (at 50.0 µM); -5% in test [4] (setting [7]); 22% in test [4] (setting [8]); 38.9% in test [4] (at 50.0 µM). Moreover, the growth inhibition in test [5] (setting [7]) was 11%; in test [5] (setting [8]), 80% (active); in test [5] (at 50.0 µM), 65%; in test [6] (setting [7]), 2%; in test [6] (setting [8]) it was 70% (active); in test [6] (at 50.0 µM), 21.3%.

As to `NC(=O)C1(Br)C=[N+](Cc2ccccc2)CCC1` (configuration not stated), the growth inhibition is 0% in test [1] (setting [7]); -2% in test [1] (setting [8]); 29.2% in test [1] (at 50.0 µM); 3% in test [2] (setting [7]); -3% in test [2] (setting [8]); 11.9% in test [2] (at 50.0 µM). For the same molecule, the growth inhibition in test [3] (setting [7]) was -3%; in test [3] (setting [8]), -4%; in test [3] (at 50.0 µM) it was 11.8%; in test [4] (setting [7]), -2%; in test [4] (setting [8]) it was -3%; in test [4] (at 50.0 µM) it was 13.9%. Besides, the growth inhibition in test [5] (setting [7]) was -2%; in test [5] (setting [8]) it was -6%; in test [5] (at 50.0 µM), -3.4%; in test [6] (setting [7]), 2%; in test [6] (setting [8]), 1%; in test [6] (at 50.0 µM), 24.4%.
